The full ranking holds about 18,000 sequences; the median of “log2 normalized intensity” is about 0.36, and the highest 2% start at about 7.3. The sample as a whole holds a higher share of the highest values than the screen did.

This experiment concerns the target T1, HNF4alpha8 (COS-7 nuclear extract) (Homo sapiens, UniProt P41235-5 1-452).
T1 sequence: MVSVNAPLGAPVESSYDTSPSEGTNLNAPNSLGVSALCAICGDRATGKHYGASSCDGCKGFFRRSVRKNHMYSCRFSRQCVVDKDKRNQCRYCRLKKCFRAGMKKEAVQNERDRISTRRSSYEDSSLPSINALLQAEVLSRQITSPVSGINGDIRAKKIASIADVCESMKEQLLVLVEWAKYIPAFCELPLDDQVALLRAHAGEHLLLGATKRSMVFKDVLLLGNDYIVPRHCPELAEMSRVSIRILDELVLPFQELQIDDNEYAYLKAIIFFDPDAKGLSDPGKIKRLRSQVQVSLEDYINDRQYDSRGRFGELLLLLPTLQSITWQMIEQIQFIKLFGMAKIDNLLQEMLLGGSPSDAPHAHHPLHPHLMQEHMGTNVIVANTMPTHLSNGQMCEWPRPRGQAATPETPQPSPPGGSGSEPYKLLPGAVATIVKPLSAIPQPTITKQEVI
Put plainly: protein-binding microarray; COS-7 nuclear extract on double-stranded Agilent 4x180k PBM; binding buffer, salt, pH and temperature not given in the material; high values mean tight binding. Particulars: chain copies: 2; label: 3' end of strand 1 on the slide; dsDNA, one strand shown. The method, boiled down:
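COS-7 cells were transiently transfected by CaPO4 with an expression vector for a human HNF4α isoform, and nuclear extracts were prepared from them. The extracts were applied to a custom Agilent SurePrint G3 4x180k array of double-stranded ~60-nt oligonucleotides, with ~44,000 test sequences spotted in quadruplicate. An Agilent G2565CA scanner imaged bound HNF4α at 2-µm resolution. Binding signal is the background-corrected, normalized gProcessedSignal from Agilent software.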
As to “TCCTTTTCTTTCACATACAAAATTTACTTTGCCTAGGGAGATTAGAGTATCGGTCGA”, the binding signal is 1.75 log2 normalized intensity.

Regarding “CATTCTACCCCTGTGGTTGACCTTTAGTCTGCCTAGGGAGATTAGAGTATCGGTCGA”, the binding signal was 8.33 log2 normalized intensity.

For “AGAGTGAGCAGCACTTTTGGAGTTTGACCTGCCTAGGGAGATTAGAGTATCGGTCGA”, the binding signal was 8.51 log2 normalized intensity.

As to “ATTCCCCGACTCCTGGGTGTGAGATAAGGCGCCTAGGGAGATTAGAGTATCGGTCGA”, the binding signal stood at 0.0557 log2 normalized intensity.

For the sequence “GCTTGGCAAACATTTCACTTTGCTCCCTCCGCCTAGGGAGATTAGAGTATCGGTCGA”, the binding signal is 2.18 log2 normalized intensity.

With “ACCGGCAGAGAGAAGCCACTGCGACCTTTGGCCTAGGGAGATTAGAGTATCGGTCGA”, the binding signal was found to be 5.59 log2 normalized intensity.

“TCTGCAGCAGATGGCCAGCCTTTGGACTTTGCCTAGGGAGATTAGAGTATCGGTCGA”: the binding signal was determined as 8.08 log2 normalized intensity.

As for “GTGTCAACATGGACTTTGTTGTTTGCCTCTGCCTAGGGAGATTAGAGTATCGGTCGA”, the binding signal came to 4.08 log2 normalized intensity.

For the sequence “GCCAGCCAGGGCCACCCATCAGTGGACTTTGCCTAGGGAGATTAGAGTATCGGTCGA”, the binding signal was 7.34 log2 normalized intensity.

As to “GTACTTAAAAATGCCTTTCATCTTTGAGAAGCCTAGGGAGATTAGAGTATCGGTCGA”, the binding signal worked out at 0.583 log2 normalized intensity.

Turning to “TTCACCTTTCGCCCTTTGTCCTATGACTCTGCCTAGGGAGATTAGAGTATCGGTCGA”, the binding signal was 5.44 log2 normalized intensity.

For “ATTTCTAGGTTTGATCTTTGCCCTACAATTGCCTAGGGAGATTAGAGTATCGGTCGA”, the binding signal worked out at 6.36 log2 normalized intensity.

“GGACTTTGGTCTCATGGGCCTAAACATTCCGCCTAGGGAGATTAGAGTATCGGTCGA”: the binding signal was 5.24 log2 normalized intensity.

With “CAAAGGTCATAATTTGATCCAGTGTGCAAAGCCTAGGGAGATTAGAGTATCGGTCGA”, the binding signal came to 4.08 log2 normalized intensity.

Consider “TTGTTTAGGTACAAAGTCCATTGGAAGCCAGCCTAGGGAGATTAGAGTATCGGTCGA”, for which the binding signal was determined as 6.42 log2 normalized intensity.

For the sequence “GTTCAAACTTTATTTGATGATGAAGCAACAGCCTAGGGAGATTAGAGTATCGGTCGA”, the binding signal is 0.662 log2 normalized intensity.

In the case of “CAGTTTGGACTTTGATCCTGATGACTGCAGGCCTAGGGAGATTAGAGTATCGGTCGA”, the binding signal amounted to 8.17 log2 normalized intensity.

Turning to “ACAGGGAAAGTATGGGTCAGCCCTGCCATCGCCTAGGGAGATTAGAGTATCGGTCGA”, the binding signal worked out at -0.943 log2 normalized intensity.

Take “CTGATGAATAGAAAGAGGTCAATGTACTTAGCCTAGGGAGATTAGAGTATCGGTCGA”: the binding signal amounted to 2.94 log2 normalized intensity.

With “CTGGGGCCACCCTCCTCTCTGGGTCAAAGGGCCTAGGGAGATTAGAGTATCGGTCGA”, the binding signal is 5.36 log2 normalized intensity.

As for “GGCAGGCTTCGAAAAATGGGTCTGGGATGTGCCTAGGGAGATTAGAGTATCGGTCGA”, the binding signal came to 0.36 log2 normalized intensity.

With “GGGTGGGGTGCTGCCTTTCCTGTGACTTTTGCCTAGGGAGATTAGAGTATCGGTCGA”, the binding signal was 2.09 log2 normalized intensity.

In the case of “CCCGGACCAGGCCGGGTCACGTGGGTCCAGGCCTAGGGAGATTAGAGTATCGGTCGA”, the binding signal is 3.63 log2 normalized intensity.

For “GCCATCTGGTGGACTTTGCTCTGCTCATTTGCCTAGGGAGATTAGAGTATCGGTCGA”, the binding signal is 7.25 log2 normalized intensity.

For the sequence “GGAACCCCACCCCCACGCCCCCCAGCGGAAGCCTAGGGAGATTAGAGTATCGGTCGA”, the binding signal worked out at 7.38 log2 normalized intensity.

In the case of “GGAGGAGACTTTGACCTCTGCTAGGTTTGGGCCTAGGGAGATTAGAGTATCGGTCGA”, the binding signal was 5.5 log2 normalized intensity.

“CAGGGAGCCCTTATATCCACATGGGTCCAAGCCTAGGGAGATTAGAGTATCGGTCGA”: the binding signal amounted to 3.03 log2 normalized intensity.

With “CACCTGTGTCAACATGGACTTTGTTGTTTGGCCTAGGGAGATTAGAGTATCGGTCGA”, the binding signal was 4.99 log2 normalized intensity.

In the case of “TGTTTGCCTCTCAGCTCATTCAAAGTCCAAGCCTAGGGAGATTAGAGTATCGGTCGA”, the binding signal was 4.2 log2 normalized intensity.

As to “AGAAGCCACTGCGACCTTTGCCCTCCCTAAGCCTAGGGAGATTAGAGTATCGGTCGA”, the binding signal was 8.33 log2 normalized intensity.

On to “GGTACTGGAAACTGGGCAAGGTCCATTACGGCCTAGGGAGATTAGAGTATCGGTCGA”, for which the binding signal is 3.56 log2 normalized intensity.

Consider “GGTTGCACTCTGGTGCCCTCTGAGTGTTTGGCCTAGGGAGATTAGAGTATCGGTCGA”, for which the binding signal was 2.54 log2 normalized intensity.

As for “CTTCCACCCACTTTATCTTCTATAGGAATTGCCTAGGGAGATTAGAGTATCGGTCGA”, the binding signal was 0.738 log2 normalized intensity.

On to “TGCCATGATAAGCAGTGTGGACTTTTTCCTGCCTAGGGAGATTAGAGTATCGGTCGA”, for which the binding signal was 3.69 log2 normalized intensity.

As to “CTCTCCCTCCTCTCTGAGCAGTCAAACTGGGCCTAGGGAGATTAGAGTATCGGTCGA”, the binding signal amounted to 1.89 log2 normalized intensity.

With “AACATGGACTTTGTTGTTTGCCTCTGAAAAGCCTAGGGAGATTAGAGTATCGGTCGA”, the binding signal amounted to 2.8 log2 normalized intensity.

As for “GAACTGAAAGAGACCTTTGACATCACCTAAGCCTAGGGAGATTAGAGTATCGGTCGA”, the binding signal turned out to be 2.77 log2 normalized intensity.

Regarding “TTGGAGAATGCCTTTTGTGTAGGAGTACACGCCTAGGGAGATTAGAGTATCGGTCGA”, the binding signal was determined as 1.46 log2 normalized intensity.

Turning to “AGATAGTGACGGAGGTGACCTTTGGTTGTCGCCTAGGGAGATTAGAGTATCGGTCGA”, the binding signal was 6.24 log2 normalized intensity.

On to “GTCAAAACTTTGTTTGAGTTCCAAAGTCCAGCCTAGGGAGATTAGAGTATCGGTCGA”, for which the binding signal was 7.18 log2 normalized intensity.

For the sequence “TGTCTACCCTTTTGCCCTTTGAGCTTCTGTGCCTAGGGAGATTAGAGTATCGGTCGA”, the binding signal worked out at 5.93 log2 normalized intensity.

As for “ATTCCCTCCAGCAGGGGATGCCCTTTGACCGCCTAGGGAGATTAGAGTATCGGTCGA”, the binding signal is 9.35 log2 normalized intensity.

Take “TTTCTTAATTGCCCTTTGCCCTTTGCCCAAGCCTAGGGAGATTAGAGTATCGGTCGA”: the binding signal worked out at 8.84 log2 normalized intensity.

With “ATGTCAGGAGCCCCACTGTAGTAAGGGAGTGCCTAGGGAGATTAGAGTATCGGTCGA”, the binding signal is -0.892 log2 normalized intensity.

Take “CAAATAAACCTTTGACCAATTGACCCTATCGCCTAGGGAGATTAGAGTATCGGTCGA”: the binding signal came out at 4.69 log2 normalized intensity.

For “GTCAGTCTTTGTTCTAGTAAGGCCTTCAAAGCCTAGGGAGATTAGAGTATCGGTCGA”, the binding signal amounted to 0.595 log2 normalized intensity.

Take “ACTGTAACCTTTGCCCCCCTGGGCTCAAGCGCCTAGGGAGATTAGAGTATCGGTCGA”: the binding signal worked out at 6.27 log2 normalized intensity.

For “TGGTTTTCCAATCTGGTGAAAGATGATGAGGCCTAGGGAGATTAGAGTATCGGTCGA”, the binding signal is 0.365 log2 normalized intensity.

As for “GTCAGATGACAGAATTGGTCCTGGAACTCAGCCTAGGGAGATTAGAGTATCGGTCGA”, the binding signal came to 0.192 log2 normalized intensity.

Consider “GAACAGCAAGACTTTGGCCCTGCAGACTTTGCCTAGGGAGATTAGAGTATCGGTCGA”, for which the binding signal was found to be 3.02 log2 normalized intensity.

Take “CCTCTGTCTCTCAGGCACAGCTCGACCTTTGCCTAGGGAGATTAGAGTATCGGTCGA”: the binding signal was found to be 6.7 log2 normalized intensity.

Regarding “TGCTAAGTGCCATGTAATCAAACTGAACTTGCCTAGGGAGATTAGAGTATCGGTCGA”, the binding signal was 2.1 log2 normalized intensity.

“ACAAAGAAATGTAACCTTTGGCCAATTGCAGCCTAGGGAGATTAGAGTATCGGTCGA”: the binding signal turned out to be 5.13 log2 normalized intensity.

Turning to “TGTCCTGTGATTAAGGTCAATGGGAAACTAGCCTAGGGAGATTAGAGTATCGGTCGA”, the binding signal is 1.05 log2 normalized intensity.

Regarding “GGACTTTGGCCTTACTTGGCCTGTTTGCTGGCCTAGGGAGATTAGAGTATCGGTCGA”, the binding signal is 5.89 log2 normalized intensity.

As to “CTGTCACACTTGCCCTTTGCCCTCACTGGTGCCTAGGGAGATTAGAGTATCGGTCGA”, the binding signal is 7.78 log2 normalized intensity.

In the case of “CCTGTTTGACCTTCGAACCCTTGCCATTTAGCCTAGGGAGATTAGAGTATCGGTCGA”, the binding signal amounted to 7.81 log2 normalized intensity.

“CCCTCTGAGTGTTTGACCTTTCACCCAGAAGCCTAGGGAGATTAGAGTATCGGTCGA”: the binding signal was found to be 7.2 log2 normalized intensity.

Regarding “CCTATGGTCTGTTCACTTGCCAAGCCTAGTGCCTAGGGAGATTAGAGTATCGGTCGA”, the binding signal was -0.838 log2 normalized intensity.

The values above are taken from PMC10726135, “HNF4α isoforms regulate the circadian balance between carbohydrate and lipid metabolism in the liver”.
